What is called Inhibition is the percentage by which the read-out fell short of the control.

One assay deals with Plasmodium falciparum. Put plainly: GSK_TCMDC: Inhibition of Plasmodium falciparum 3D7 in whole red blood cells, using parasite LDH activity as an index of growth. Test compounds present at 2uM. Format: functional.
Molecule `CN(C)c1cccc2c1nc(-c1ccco1)n2CC1CCCN1.O=C(O)C(F)(F)F` (stereo not given) returned an Inhibition of 86%.

On to `C=CCN1C(=O)C(=Cc2cc(Br)ccc2O)SC1=Nc1ccccc1`, for which the Inhibition amounted to 96%.

Molecule `Cl.O=c1cc(NCCCNCc2sc(Br)nc2Br)[nH]c2ccccc12` had an Inhibition of 92%.

In the case of `CN1CCN(CC(=O)Nc2ccc(-c3ccc(-c4nc5ccccc5[nH]4)cc3)cc2)CC1`, the Inhibition is listed as 98%.

Turning to `CCCCCCCN1CCC(CCNc2ccnc3ccc(OC)cc23)CC1`, the Inhibition amounted to 84%.

`O=S(=O)(Nc1ccc(CCN2CCC(N3CCCCC3)CC2)cc1)c1ccccc1C(F)(F)F` came in with an Inhibition of 95%.

For `COc1ccc(Nc2nc(N/N=C/c3ccc(O)cc3)nc(Nc3ccc([N+](=O)[O-])cc3)n2)cc1`, the Inhibition stood at 93%.

With `Br.c1cc(C2=NC3CCCCC3N2)ccc1OCCCOc1ccc(C2=NC3CCCCC3N2)cc1` (stereo not given), the Inhibition is given as 99%.

Molecule `COc1ccc(N(C)Cc2cnc3nc(N)nc(N)c3n2)cc1` gave an Inhibition of 98%.

Regarding `COc1ccc(CCNCC(O)c2cccc(Br)c2)c(Cl)c1OC.Cl` (stereo not given), the Inhibition was 87%.

Molecule `CCc1nc(N)nc(N)c1-c1ccc(C(C)C)cc1` registered an Inhibition of 92%.

With `O=C(Nc1ccc(OC2CCN(Cc3ccsc3)C2)c(Cl)c1)c1cccs1.O=C(O)C(F)(F)F` (stereo not given), the Inhibition was 91%.

`COc1ccccc1C1CCN(CCCCNC(=O)c2ccc(/C=C/c3cc(Cl)cc(Cl)c3)cc2)CC1` gave an Inhibition of 96%.

For `CCNc1cc(C(=O)N[C@@H](Cc2ccccc2)[C@H](O)CNC2(CC)CCCCC2)cc(N2CCCCS2(=O)=O)c1.Cl`, the Inhibition is 98%.

The molecule `CCc1c[nH]c2c(N3CCCCC3=O)cc(C(=O)N[C@@H](Cc3ccccc3)[C@H](O)CNCc3cccc(OC)c3)cc12.O=CO` displayed an Inhibition of 100%.

As to `Cl.Nc1c2c(nc3ccc(C(=O)Nc4cc(I)c(O)c(I)c4)cc13)CCCC2`, the Inhibition turned out to be 96%.

`CN1CCCC(CN2CCN(Cc3cccc(-c4cccc(-c5nc6ccccc6[nH]5)c4)c3)CC2)C1.O=C(O)C(F)(F)F` (stereo not given): the Inhibition is given as 100%.

In turn, `O=C(N1CCN(c2ccc(C(F)(F)F)cc2[N+](=O)[O-])CC1)C(Cl)(Cl)Cl` displayed an Inhibition of 100%.

In the case of `COc1ccc2[nH]ccc(=NN=Cc3cccc(F)c3)c2c1`, the Inhibition was 100%.

For `COc1ccc2nccc([C@@H](O)CN3CCC(NCc4cc5cc(Cl)ccc5[nH]4)CC3)c2c1.O=C(O)C(=O)O`, the Inhibition came out at 99%.

`Cc1cc(NCCC(=O)Nc2ccccc2)nc(NCC2CCCCC2)n1.O=C(O)C(F)(F)F` displayed an Inhibition of 100%.

Take `CC(C)(C)OC(=O)NCC(=O)N(Cc1ccccc1)Cc1ccccc1`: the Inhibition is recorded as 97%.

`Cn1cncc1-c1ccc2c(-c3ccsc3)cnc(N)c2c1` came in with an Inhibition of 97%.

For `COc1cc(Nc2nccc(N3CCC(NC(=O)Nc4ccc5c(c4)OCO5)C3)n2)cc(OC)c1OC` (stereo not given), the Inhibition is reported as 96%.

`COc1ccc2nccc(N3CCC(SCCNS(=O)(=O)c4ccc5c(c4)OCCO5)C3)c2n1.Cl` (stereo not given) showed an Inhibition of 94%.

Molecule `CN1CCCC1CCOc1ccc2c(c1)N(C(=O)Nc1cc(Br)cc(C(F)(F)F)c1)CC2.O=C(O)C(F)(F)F` (stereo not given) had an Inhibition of 100%.

For the molecule `COc1ccc2nccc([C@@H](O)CN3CCC(NCCOc4cccc(C(F)(F)F)c4)CC3)c2c1.O=C(O)C(=O)O`, the Inhibition is 100%.

`Cl.Fc1cc(CN2CCCC2)ccc1OCCCN1CCN(c2cccc(Cl)c2Cl)CC1`: the Inhibition came out at 82%.

As to `CCC(C)c1ccc(-n2c(Nc3ccccc3)nc3cc(S(N)(=O)=O)ccc32)cc1` (stereo not given), the Inhibition turned out to be 88%.

For the molecule `CCC(C)(C)c1ccc2nc(N)nc(N)c2c1C`, the Inhibition is reported as 91%.

`CC(N)(Cc1ccc(O)cc1)c1nnn[nH]1` (stereo not given) showed an Inhibition of 93%.

Turning to `O=CO.c1ccc(CCNc2ccnc(Nc3ccc4cn[nH]c4c3)n2)cc1`, the Inhibition is reported as 100%.

`CCNCc1cccc(-c2ccc3ccnc(N)c3c2)c1` registered an Inhibition of 100%.

`O=C(O)C(F)(F)F.c1cc(CN2CCN(c3ccncc3)CC2)cc(-c2cccc(-c3nc4ccccc4[nH]3)c2)c1`: the Inhibition came to 100%.

On to `Cc1sc(NC(=O)c2ccc([N+](=O)[O-])cc2Cl)c(C(N)=O)c1C`, for which the Inhibition is 94%.

Regarding `O=C(Nc1ccc(C(F)(F)F)cc1)c1cc(Br)cnc1NCCCn1ccnc1`, the Inhibition is reported as 99%.

Turning to `CN(CCCCCN1CCC(NC(=O)Nc2ccc(C(F)(F)F)cc2)C1)C(=O)/C=C/c1ccc(Cl)c(Cl)c1` (stereo not given), the Inhibition was 100%.

In the case of `CSc1nc2nc(C)c(Cc3cccc(C(F)(F)F)c3)c(C)n2n1`, the Inhibition is 98%.

`Cc1cc2nc(-c3ccc(C(=O)NCc4ccc(Cl)c(Cl)c4)cc3)[nH]c2cc1C` displayed an Inhibition of 96%.

The molecule `O=C(Nc1ccc(Cl)cc1)Nc1nc2cc([N+](=O)[O-])ccc2[nH]1` registered an Inhibition of 100%.

The next assay concerns Plasmodium falciparum. The assay can be described thus: GSK_TCMDC: Inhibition of Plasmodium falciparum Dd2 in whole red blood cells, using parasite LDH activity as an index of growth. Test compounds present at 2uM. Format: functional.
Regarding `CN(C)c1cccc2c1nc(-c1ccco1)n2CC1CCCN1.O=C(O)C(F)(F)F` (stereo not given), the Inhibition came out at 46%.

Molecule `C=CCN1C(=O)C(=Cc2cc(Br)ccc2O)SC1=Nc1ccccc1` yielded an Inhibition of 55%.

`Cl.O=c1cc(NCCCNCc2sc(Br)nc2Br)[nH]c2ccccc12`: the Inhibition stood at 44%.

For `CN1CCN(CC(=O)Nc2ccc(-c3ccc(-c4nc5ccccc5[nH]4)cc3)cc2)CC1`, the Inhibition is 80%.

The molecule `CCCCCCCN1CCC(CCNc2ccnc3ccc(OC)cc23)CC1` yielded an Inhibition of 86%.

`O=S(=O)(Nc1ccc(CCN2CCC(N3CCCCC3)CC2)cc1)c1ccccc1C(F)(F)F` yielded an Inhibition of 8%.

In the case of `COc1ccc(Nc2nc(N/N=C/c3ccc(O)cc3)nc(Nc3ccc([N+](=O)[O-])cc3)n2)cc1`, the Inhibition was 16%.

Take `Br.c1cc(C2=NC3CCCCC3N2)ccc1OCCCOc1ccc(C2=NC3CCCCC3N2)cc1` (stereo not given): the Inhibition is 64%.

Take `COc1ccc(N(C)Cc2cnc3nc(N)nc(N)c3n2)cc1`: the Inhibition worked out at 0%.

Turning to `COc1ccc(CCNCC(O)c2cccc(Br)c2)c(Cl)c1OC.Cl` (stereo not given), the Inhibition came out at 70%.

`CCc1nc(N)nc(N)c1-c1ccc(C(C)C)cc1`: the Inhibition came to 0%.

On to `O=C(Nc1ccc(OC2CCN(Cc3ccsc3)C2)c(Cl)c1)c1cccs1.O=C(O)C(F)(F)F` (stereo not given), for which the Inhibition is recorded as 87%.

The molecule `COc1ccccc1C1CCN(CCCCNC(=O)c2ccc(/C=C/c3cc(Cl)cc(Cl)c3)cc2)CC1` had an Inhibition of 30%.

`CCNc1cc(C(=O)N[C@@H](Cc2ccccc2)[C@H](O)CNC2(CC)CCCCC2)cc(N2CCCCS2(=O)=O)c1.Cl` registered an Inhibition of 98%.

In turn, `CCc1c[nH]c2c(N3CCCCC3=O)cc(C(=O)N[C@@H](Cc3ccccc3)[C@H](O)CNCc3cccc(OC)c3)cc12.O=CO` showed an Inhibition of 99%.

With `Cl.Nc1c2c(nc3ccc(C(=O)Nc4cc(I)c(O)c(I)c4)cc13)CCCC2`, the Inhibition stood at 64%.

Consider `CN1CCCC(CN2CCN(Cc3cccc(-c4cccc(-c5nc6ccccc6[nH]5)c4)c3)CC2)C1.O=C(O)C(F)(F)F` (stereo not given), for which the Inhibition was found to be 99%.

In the case of `O=C(N1CCN(c2ccc(C(F)(F)F)cc2[N+](=O)[O-])CC1)C(Cl)(Cl)Cl`, the Inhibition is on record as 99%.

Molecule `COc1ccc2[nH]ccc(=NN=Cc3cccc(F)c3)c2c1` displayed an Inhibition of 65%.

In turn, `COc1ccc2nccc([C@@H](O)CN3CCC(NCc4cc5cc(Cl)ccc5[nH]4)CC3)c2c1.O=C(O)C(=O)O` came in with an Inhibition of 64%.

Regarding `Cc1cc(NCCC(=O)Nc2ccccc2)nc(NCC2CCCCC2)n1.O=C(O)C(F)(F)F`, the Inhibition was 62%.

`CC(C)(C)OC(=O)NCC(=O)N(Cc1ccccc1)Cc1ccccc1`: the Inhibition is 93%.

For `Cn1cncc1-c1ccc2c(-c3ccsc3)cnc(N)c2c1`, the Inhibition is given as 72%.

For `COc1cc(Nc2nccc(N3CCC(NC(=O)Nc4ccc5c(c4)OCO5)C3)n2)cc(OC)c1OC` (stereo not given), the Inhibition was determined as 74%.

Consider `COc1ccc2nccc(N3CCC(SCCNS(=O)(=O)c4ccc5c(c4)OCCO5)C3)c2n1.Cl` (stereo not given), for which the Inhibition was determined as 87%.

For the molecule `CN1CCCC1CCOc1ccc2c(c1)N(C(=O)Nc1cc(Br)cc(C(F)(F)F)c1)CC2.O=C(O)C(F)(F)F` (stereo not given), the Inhibition came to 97%.

`COc1ccc2nccc([C@@H](O)CN3CCC(NCCOc4cccc(C(F)(F)F)c4)CC3)c2c1.O=C(O)C(=O)O` came in with an Inhibition of 74%.

The molecule `Cl.Fc1cc(CN2CCCC2)ccc1OCCCN1CCN(c2cccc(Cl)c2Cl)CC1` came in with an Inhibition of 15%.

Turning to `CCC(C)c1ccc(-n2c(Nc3ccccc3)nc3cc(S(N)(=O)=O)ccc32)cc1` (stereo not given), the Inhibition amounted to 28%.

Molecule `CCC(C)(C)c1ccc2nc(N)nc(N)c2c1C` yielded an Inhibition of 82%.

In turn, `CC(N)(Cc1ccc(O)cc1)c1nnn[nH]1` (stereo not given) gave an Inhibition of 2%.

For the molecule `O=CO.c1ccc(CCNc2ccnc(Nc3ccc4cn[nH]c4c3)n2)cc1`, the Inhibition is 100%.

`CCNCc1cccc(-c2ccc3ccnc(N)c3c2)c1`: the Inhibition is listed as 98%.

With `O=C(O)C(F)(F)F.c1cc(CN2CCN(c3ccncc3)CC2)cc(-c2cccc(-c3nc4ccccc4[nH]3)c2)c1`, the Inhibition was 98%.

As for `Cc1sc(NC(=O)c2ccc([N+](=O)[O-])cc2Cl)c(C(N)=O)c1C`, the Inhibition is 2%.

Molecule `O=C(Nc1ccc(C(F)(F)F)cc1)c1cc(Br)cnc1NCCCn1ccnc1` displayed an Inhibition of 98%.

Molecule `CN(CCCCCN1CCC(NC(=O)Nc2ccc(C(F)(F)F)cc2)C1)C(=O)/C=C/c1ccc(Cl)c(Cl)c1` (stereo not given) showed an Inhibition of 11%.

In turn, `CSc1nc2nc(C)c(Cc3cccc(C(F)(F)F)c3)c(C)n2n1` showed an Inhibition of 95%.

Take `Cc1cc2nc(-c3ccc(C(=O)NCc4ccc(Cl)c(Cl)c4)cc3)[nH]c2cc1C`: the Inhibition worked out at 83%.

Consider `O=C(Nc1ccc(Cl)cc1)Nc1nc2cc([N+](=O)[O-])ccc2[nH]1`, for which the Inhibition stood at 6%.

The values are drawn from ChEMBL document CHEMBL1157539, “Thousands of chemical starting points for antimalarial lead identification” (Nature, 2010).
